Rows were chosen to be rich in hits. Some 1.4% of all compounds tested hit in one or more screens of this group.
APOBEC3G inh – APOBEC3G DNA deaminase inhibitors, primary screen, biochemical, fluorescence, single-stranded DNA substrate, uHTS | inhibition, % at 20 µM | AID 493012, 2011 | recombinant A3G, ssDNA deamination FAM/TAMRA fluorescence | 330,000 compounds, 0.28% hits | DNA dC->dU-editing enzyme APOBEC-3G (Homo sapiens), Q9HC16;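 active = inhibition of at least 40% at 20 µM, with no more than 30% in the related APOBEC3A deaminase screen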
Target sequence (Q9HC16 whole entry, looked up): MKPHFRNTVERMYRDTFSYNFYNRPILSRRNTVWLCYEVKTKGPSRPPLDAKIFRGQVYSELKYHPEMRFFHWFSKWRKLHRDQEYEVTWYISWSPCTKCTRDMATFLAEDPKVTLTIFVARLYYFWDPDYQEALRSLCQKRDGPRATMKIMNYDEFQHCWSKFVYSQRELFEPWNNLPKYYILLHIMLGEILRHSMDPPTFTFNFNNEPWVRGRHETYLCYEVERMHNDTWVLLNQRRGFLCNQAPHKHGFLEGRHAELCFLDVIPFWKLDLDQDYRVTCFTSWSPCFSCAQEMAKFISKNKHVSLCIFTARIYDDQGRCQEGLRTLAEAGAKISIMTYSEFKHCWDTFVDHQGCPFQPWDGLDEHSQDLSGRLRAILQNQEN
LANA-H2B inh – blockers of LANA interaction with H2A/H2B – biochemical, FP readout, HTS, primary screen; Protein LANA1 (Human herpesvirus 8 type P (isolate GK18)), Q9QR71; cell-free LANA-H2A/H2B peptide, fluorescence polarization; inhibition, % (test concentration not listed); 320,000 compounds, 0.6% hits; in the data active = inhibition mostly above about 10%, no sharp cut-off; inactive = mostly below about 6.7%
HDAC3 inh – HDAC3 deacetylase inhibitors, primary screen, biochemical, fluorescence, cell-free homogeneous | Histone deacetylase 3 (Homo sapiens), O15379 | recombinant HDAC3, fluorogenic peptide/trypsin coupled | inhibition, % at 8.3 µM | 320,000 compounds, 0.15% hits | AID 2718, 2010; in the data active = inhibition above about 26%, passing the limit was not always enough
APOBEC3A inh – APOBEC3A ssDNA deaminase inhibitors, primary screen, selectivity assay for APOBEC3G inhibitor project, biochemical, FAM/TAMRA oligo cleavage fluorescence; DNA dC->dU-editing enzyme APOBEC-3A (Homo sapiens), P31941; 330,000 compounds, 0.41% hits; inhibition, % at 20 µM; recombinant A3A, FAM/TAMRA ssDNA deamination fluorescence; AID 493011, 2011;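 active = at least 40% inhibition at 20 µM here, with at most 30% in a related deaminase screen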
Target sequence (P31941 whole entry, looked up): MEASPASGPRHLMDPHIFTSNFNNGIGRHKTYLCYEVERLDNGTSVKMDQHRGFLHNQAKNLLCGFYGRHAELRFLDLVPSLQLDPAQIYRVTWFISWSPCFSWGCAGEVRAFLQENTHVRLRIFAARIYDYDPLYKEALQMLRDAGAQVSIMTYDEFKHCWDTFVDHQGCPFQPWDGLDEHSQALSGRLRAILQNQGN
APOBEC3A confirm – APOBEC3A deaminase inhibitors, retest, confirmation, selectivity assay for APOBEC3G inhibitor project, biochemical, single concentration, fluorescence readout. recombinant A3A, ssDNA deaminase UDG fluorescence assay. shares compounds with APOBEC3A inh. 1,400 compounds, 63% hits. inhibition, % at 20 µM;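 active = inhibition reaching a set limit, 80% of the first screen's cutoff, at 20 µM in any replicate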
UDG A3A counter – E. coli UDG inhibitors, confirmation, counter-screen for APOBEC3A inhibitor project, biochemical, single concentration, fluorescence, FAM/TAMRA oligo. shares compounds with APOBEC3A inh. UDG counterscreen, FAM/TAMRA uracil oligo fluorescence. inhibition, % at 20 µM. 1,000 tested, under 10 active. AID 504714, 2011; call rule not given here
Numbers stand for hits; i = inactive; nt = no result given.

SMILES	APOBEC3G inh	LANA-H2B inh	HDAC3 inh	APOBEC3A inh	APOBEC3A confirm	UDG A3A counter
O=C(O)c1ccc(COc2ccc(/C=N/NC(=O)c3cccs3)cc2)cc1	i	i	i	51	i	nt
COc1cccc2sc3cc(NCc4ccc(C)o4)ccc3c(=O)c12	i	i	i	i	nt	nt
O=C(CN(C(=O)c1csnn1)c1ccc(F)c(Cl)c1)NCc1ccc2c(c1)OCO2	i	i	i	i	nt	nt
Cc1ccc(S(=O)(=O)N2CCCCC2)cc1NC(=O)CCCOc1ccccc1	i	nt	nt	i	nt	nt
CC1CCC/C(=N/NC(=O)c2ccccc2-n2cccc2)C1 (stereo not given)	i	i	i	53.3	12.7	i
COc1cc(OC)cc(C(=O)/C=C2\Sc3ccccc3N2C)c1	i	i	i	i	nt	nt
CCOc1ccccc1OCCOc1ccc(F)cc1	i	26	i	i	nt	nt
CC1CCN(C(=O)c2ncn(C)c2C(=O)N2CCC(C)CC2)CC1	i	i	i	55	69	i
CCOC(=O)C1CCN(S(=O)(=O)c2ccc3c(c2)CCCN3C(C)=O)CC1	i	i	i	i	nt	nt
Cc1ccc2nc(C)c3c(c2c1)COC3	i	i	i	62	i	i
CC(=O)Nc1ccc2c(COC(=O)CC3Sc4ccccc4NC3=O)cc(=O)oc2c1 (stereo not given)	i	i	i	50	51	i
CCOc1ccccc1OCC(=O)Nc1cc(S(=O)(=O)N2CCCCC2)ccc1N1CCN(CC)CC1	i	i	i	60	55	i
COc1ccc(NC(=O)COC(=O)c2cc3c(s2)CCC3)cc1	i	i	i	41	32	i
Cc1ccc(S(=O)(=O)c2c(C)nn(C(C)(C)C)c2OC(=O)c2ccco2)cc1	i	15	i	i	nt	nt
O=C(Nc1ccc(F)c(Cl)c1)C1CC(=O)N(Cc2ccccc2)C1 (stereo not given)	i	i	i	i	nt	nt
O=S(=O)(c1ccc(F)c(F)c1)N1CCC2(CC1)OCCO2	i	i	i	i	nt	nt
CNC(=O)/C(C#N)=C\c1ccc(CNS(=O)(=O)c2ccc(Cl)cc2)o1	i	i	i	71.0	77.2	i
CC(C)(C)c1ccc(NC(=O)C2=CN3CCS(=O)(=O)N=C3C=C2)cc1	i	i	i	51.2	70.7	i
C#CCn1cc(/C=N/NC(=O)COc2cccc3cccnc23)c2ccccc21	i	i	i	65	47	i
COCCOC(=O)c1[nH]c2c(c1C)C(=O)CC(c1ccco1)C2 (stereo not given)	i	i	i	56	45	i
O=C(NCc1ccc2c(c1)OCO2)c1ccc(Br)cc1	i	i	i	i	nt	nt
C/C=C/c1ccc(OCC(=O)Nc2cc(OC)c(OC)c(OC)c2)c(OC)c1	i	i	i	i	nt	nt
C[n+]1cn(CC(O)COCc2ccccc2)c2ccccc21 (stereo not given)	i	i	i	56	77	i
CNC(=O)CN(CCc1ccccc1)S(=O)(=O)c1ccc(OC)cc1	i	i	i	45	i	nt
CC1=CC(C)(C)[N+](C)=CN1c1ccccc1	i	i	i	57	70	i
SMILES	APOBEC3G inh	LANA-H2B inh	HDAC3 inh	APOBEC3A inh	APOBEC3A confirm	UDG A3A counter
CCCN(CC(=O)Nc1ccccc1C)C(=O)C1CC(=O)N(c2ccc(CC)cc2)C1 (stereo not given)	i	i	i	i	nt	nt
COc1cc(/C=C/C(=O)N2CCOCC2)ccc1OCc1ccccc1	i	i	i	i	nt	nt
CC1Oc2ccccc2N(CC(=O)Nc2ccc(F)cc2)C1=O (stereo not given)	i	i	i	i	nt	nt
CN1CCN(c2ccc(S(=O)(=O)N3CCCCC3)cc2NC(=O)Cc2c(F)cccc2Cl)CC1	i	i	i	46	36	i
CC(C)(C)c1cc(C(=O)NNC(=O)Nc2ccccc2)n(Cc2ccccc2)n1	i	i	nt	61	i	i
CCOC(=O)NC(=O)CN1C(=O)NC(C)(c2ccccc2)C1=O (stereo not given)	i	i	i	72	i	i
O=[N+]([O-])c1cccc(-c2n[nH]c(=S)n2Cc2ccccc2)c1	i	i	i	i	nt	nt
O=C(O)c1cc2nc(-c3cccs3)cc(C(F)(F)F)n2n1	i	i	i	74	50	i
O=C(NCCCO)c1cc([N+](=O)[O-])cc2c1C=Cc1ccccc1O2	i	i	i	47	i	nt
Cn1nc(C(F)(F)F)cc1-c1ccc(/C=C(\C#N)C(=O)c2ccccc2)s1	i	20	i	i	nt	nt
Cc1nc(NC(=O)CSc2nnnn2C)sc1C	i	i	i	i	nt	nt
O=C(CSc1nnc(Nc2ccccc2F)s1)NC1CC1	i	i	i	i	nt	nt
CCN(CC)C(=O)c1ccc(/C=C/c2c[nH]c3ccccc23)[n+](C)c1	i	i	i	42.1	68.4	i
CCn1cc(/C=C(\NC(=O)c2ccccc2F)C(=O)NCCN2CCOCC2)c2ccccc21	i	i	i	81	i	i
CC1CC(=O)NN=C1c1ccc(N(C)C)c([N+](=O)[O-])c1 (stereo not given)	i	i	i	i	nt	nt
CCCCC1(C)OC(=O)C(=Cc2ccc(-c3ccc(Cl)c(C(=O)O)c3)o2)C(=O)O1 (stereo not given)	i	i	i	54.6	30.0	i
O=c1oc(/C=C/c2ccc([N+](=O)[O-])s2)nc2ccccc12	i	i	i	43	33	nt
O=S(=O)(Nc1ccccc1N1CCCCC1)c1ccc(F)cc1F	i	i	i	i	nt	nt
O=C(Cc1c(F)cccc1Cl)Nc1cc(S(=O)(=O)N2CCCCC2)ccc1N1CCOCC1	i	i	i	i	nt	nt
COc1ccc(C(C)=O)cc1COC(=O)Cc1cc(OC)c(OC)c(OC)c1	i	i	i	i	nt	nt
Cc1cc(C)nc(SCC(=O)N/N=C/c2cccn2-c2cccc(C(F)(F)F)c2)n1	i	i	i	42	i	nt
C=CCNC(=O)C12CC3(C)CC(C)(CC(C)(C3)C1)C2	i	i	i	i	nt	nt
CCCCc1nnc(NC(=O)c2cccc(S(=O)(=O)N3CCN(C)CC3)c2)s1	i	i	i	58	i	nt
CCN1CCN(c2ccc(S(=O)(=O)N3CCCCC3)cc2NC(=O)Cc2ccc(Cl)c(Cl)c2)CC1	i	i	i	i	nt	nt
COCCN(CCOC)Cc1c(O)ccc2c1O/C(=C\c1ccco1)C2=O	i	i	i	56.4	26.6	i

High-throughput results (PubChem BioAssay)
